Test results published in PubChem BioAssay AID2235 (The Scripps Research Institute Molecular Screening Center, 2010).
Screen size: about 320,000 compounds; about 2,800 (0.88%) were called active.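 Rule for the calls: active = inhibition above the mean inhibition of all tested compounds plus 3 SD, computed separately for each screening campaign (cut at about 15% in these data); inactive = the rest.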 The list comes from a sample in which actives are over-represented; it also holds similar structures and randomly drawn compounds.

biological target: Serine/threonine-protein phosphatase PP1-alpha catalytic subunit (Homo sapiens) (UniProt P62136); assay: PP1-alpha phosphatase inhibitors, primary screen, counter-screen for PP5 inhibitor project, biochemical, fluorescence, OMFP substrate, single point (AID 2235); details: purified PP1alpha, at 6.7 µM, active compounds read high
Sequence (P62136 whole entry, looked up): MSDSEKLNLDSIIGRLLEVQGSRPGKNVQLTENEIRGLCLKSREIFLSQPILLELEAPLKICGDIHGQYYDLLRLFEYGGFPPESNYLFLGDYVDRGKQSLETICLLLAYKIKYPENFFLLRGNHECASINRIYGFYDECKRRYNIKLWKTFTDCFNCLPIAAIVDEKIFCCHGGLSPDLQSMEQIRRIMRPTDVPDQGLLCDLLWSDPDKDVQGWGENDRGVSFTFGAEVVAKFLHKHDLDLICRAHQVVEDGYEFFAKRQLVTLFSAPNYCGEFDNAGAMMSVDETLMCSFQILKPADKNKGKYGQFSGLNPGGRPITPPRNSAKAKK

Row | Structure (SMILES) | inhibition
1 | CC(C)(C)c1nnc(NC(=O)C2c3ccccc3Oc3ccccc32)s1 | 1.1% (inactive)
2 | CC(=O)N1CCN(CC(C)(C)NS(=O)(=O)c2ccc(C)cc2)CC1 | -0.49% (inactive)
3 | COc1cccc(N2CCN(c3ccc4nnc(CCC(=O)N5CCN(C)CC5)n4n3)CC2)c1 | -3.98% (inactive)
4 | C=CCn1c(=S)[nH]c2scc(-c3ccco3)c2c1=O | 18.8% (active)
5 | COc1cccc(NC(=O)C(Sc2nnnn2C)c2ccccc2)c1 (centres undefined) | -7.84% (inactive)
6 | C#CCOCCOCCOCCNc1nc(N2CCN(C(=O)C([C@@H](C)CC)n3cc(C(N)COC(=O)C(F)(F)F)nn3)CC2)nc(N2CCN(C(=O)[C@H](CCCCN)n3cc(C(N)CC(C)C)nn3)CC2)n1 (some centres undefined) | 8.45% (inactive)
7 | c1ccc(C2CNCc3c2ccc2ccccc32)cc1 (centres undefined) | 3.78% (inactive)
8 | CN(CC(=O)Nc1ccc(Cl)cc1)C(=O)CNC(=O)c1ccc2ccccc2c1 | -2.18% (inactive)
9 | COc1ccc(C(=O)c2c3ccc([N+](=O)[O-])cc3[n+]([O-])n2CCCN)cc1 | 5.14% (inactive)
10 | [2H]C(CCOS(N)(=O)=O)c1ccccc1 (centres undefined) | -3.22% (inactive)
11 | Cc1nc2cc(NC(=O)NCc3ccccc3)ccc2o1 | -6.2% (inactive)
12 | Cc1ccc(-n2c(SCC(=O)N/N=C/C=C/c3ccccc3[N+](=O)[O-])nc3ccccc3c2=O)cc1 | 16.8% (active)
13 | Cc1cc(C)c(S(=O)(=O)NCCCN2CCOCC2)cc1Br | -3.53% (inactive)
14 | O=C(Nc1ccc(S(=O)(=O)Nc2nccs2)cc1)c1cc(=O)[nH]c2ccccc12 | 0.73% (inactive)
15 | CCOCCCNc1nc(-c2ccccc2)nc2ccccc12 | 3.36% (inactive)
16 | Cc1ccc([C@@H]2CC=C(C(=O)O)[C@H](c3cccc(Cl)c3)N2S(=O)(=O)c2ccc(C)cc2)cc1 | 5.69% (inactive)
17 | C[C@H](NC(=O)[C@@H]1Cc2ccccc2CN1C(=O)OC(C)(C)C)C(=O)NC1CCCC1 | -1.9% (inactive)
18 | Cc1cc(N/N=C\c2ccc(Br)cc2)nc(-n2nc(C)cc2C)n1 | 21.7% (active)
19 | CCCC[C@H]1COCCS(=O)(=O)N1Cc1cccc(Cl)c1 | -6.26% (inactive)
20 | Cn1c(=N)n(CC(O)c2ccccc2)c2ccccc21 (centres undefined) | -1.18% (inactive)
21 | Cc1nc(/N=C(\N)NC(=O)NC2CCCCC2)nc2ccccc12 | 18.6% (active)
22 | COc1cc(-c2nn3c(-c4cccc(C)c4)nnc3s2)cc(OC)c1OC | 7.7% (inactive)
23 | O=C(O)c1ccccc1C(=O)NC1=NN(c2ccccc2)CC1 | 2.04% (inactive)
24 | Clc1ccc(-n2nnnc2-c2cnc(-c3ccccn3)nc2-c2cccs2)cc1 | 75.5% (active)
